We go through 38 compounds from PubChem BioAssay (NCATS).

Records with an inconclusive call do not appear. Entries that show only a call come without a potency. A number with no mark means an inactive call. Active and inactive are the calls of the source. Calls follow the shape of the dose curve; as a rule, active = well fitted inhibition curve with a large enough effect; inconclusive = small, poorly fitted or top-dose-only effect; inactive = no such curve, though single readings can be large or run the other way.

This assay concerns Zika virus NS2B-NS3 protease (linked construct). The experiment in a line: Primary screen NINDS Rhodamine qHTS for Zika virus inhibitors (AID 1347160). Also: nearly all actives have a fitted effect of over 55% in size. To be noted: purified NS2B-NS3 protease, Rhodamine110 substrate fluorescence; series mostly up to 57.1 µM. A digest of the protocol:
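In 10 mM Tris-HCl pH 8.0 containing 0.01% Tween 20, linked NS2B-NS3 protease (25 nM final) is exposed to test compounds for 15 min. Cleavage of 1.5 microM Rhodamine110 substrate is tracked by fluorescence over 15 min.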
As to `Cc1cc2ncc(C(=O)NCC(C)(C)NCC(=O)N3CCC[C@H]3C#N)cn2n1`, the Potency result is “inactive”. The same measure, in the same setting: in the case of `C=C1C(=O)O[C@H]2/C=C(/C)[C@@H](OC(C)=O)C/C=C(\C)C[C@@H](OC(=O)/C(=C/C)COC(=O)/C(=C/C)CO)[C@@H]12` it was “inactive”; in that of `C=C1C(=O)OC2/C=C(\CO)CC/C=C(\C=O)C(O)C(OC(=O)C(C)CC)C12` (stereo not drawn), “inactive”. Still for that read-out and setting: in the case of `C=C1C(=O)O[C@@H]2/C=C(\C)CC/C=C(/C=O)[C@H](OC)[C@@H](OC(=O)C(C)C)[C@@H]12` it was “inactive”; in that of `Nc1nc2c(nc(Br)n2[C@@H]2O[C@@H]3COP(=O)(O)O[C@H]3[C@H]2O)c(=O)[nH]1`, “inactive”; in that of `Cn1c(SCC(=O)N2CCC[C@H]2C(=O)Nc2ccccc2-c2ccccc2)nc2ccccc21`, “inactive”. The same measure, in the same setting: to `CCC(CC)(NC(=O)C(C)C)C(=O)N[C@@H](CCCN=C(N)N)C(=O)NC1(C(=O)NC(c2ccc(F)cc2)c2ccc(F)cc2)CCCC1` belongs “inactive”; to `C=C1C(=O)O[C@@H]2[C@H]3C(C)=CC(=O)C3=C(C)CC[C@@H]12`, “inactive”. As for `CCC(CC)C(c1ccc(Nc2nc3ccccc3s2)cc1)n1cncn1` (stereo not drawn), the Potency entry was “inactive”. `COc1c(C(C)C)c(O)c(O)c2c1C(OC)[C@H]1OC(=O)[C@@]23CCCC(C)(C)[C@H]13` (stereo partly drawn): the Potency entry is “inactive”. The same measure, in the same setting: in the case of `COc1ccc(CN2CCN(CCCSc3cc(C(C)(C)C)c(O)c(C(C)(C)C)c3)CC2)c(OC)c1OC` it was “inactive”; in that of `C/C=C(\C)C(=O)OC1C[C@@]2(COC(C)=O)O[C@H]2/C=C\[C@@]2(C)O[C@@H]2[C@H]2OC(=O)C(COC(C)=O)=C12` (stereo partly drawn), “inactive”. Same read-out and setting: to `O=C1COC2(CCN(S(=O)(=O)c3ccc(-c4ccc5cccnc5c4)cc3)CC2)CN1C1CC1` belongs “inactive”.

For the compound `CC(=O)OC[C@]12[C@H](OC(C)=O)C(=O)[C@@H]3[C@@H](O)[C@@]14O[C@@]3(C)COC(=O)c1cccnc1[C@@H](C)[C@H](C)C(=O)O[C@@H]([C@H](O)[C@@H]2OC(C)=O)[C@]4(C)O`, the Potency result was “inactive”. The same measure, in the same setting: in the case of `CC1=CC2/C=C(\C)CCC3OC(C)(C)OC3CCC(=O)C23C(=O)NC(CC(C)C)C3C1C` (stereo not drawn) it was “inactive”; in that of `CC(C)(Cc1ccccc1)NCC(O)c1ccc(O)c(NS(C)(=O)=O)c1` (stereo not drawn), “inactive”; in that of `CCOC(=O)c1cnn(-c2ccccc2)c1NC(=O)c1cc2nc(-c3ccco3)cc(C(F)(F)Cl)n2n1`, “inactive”.

On to `CC(C)c1ccccc1OC(=O)NCCc1ccc2ccccc2c1`, for which the Potency result is “inactive”. Same read-out and setting: to `C=C1C(=O)O[C@@H]2C[C@H](C)C3=CC(=O)[C@H](O)[C@@]3(C)C[C@H]12` belongs “inactive”; to `O=C([C@@H]1CCCN(c2ccc3[nH]c(C4(n5cc(Cl)cn5)CC4)nc3n2)C1)N1CCCC1`, “inactive”; to `O=C(NCc1ccccc1)c1ccc2c(=O)n(-c3cccc(C(F)(F)F)c3)c(=S)[nH]c2c1`, “inactive”. The same measure, in the same setting: to `NS(=O)(=O)c1ccc(N2N=C(c3ccccc3)CC2c2ccccc2)cc1` (stereo not drawn) belongs “inactive”.

For `C/C(=N\N=C(N)N)c1cc(NC(=O)CCCCCCCCC(=O)Nc2cc(/C(C)=N/N=C(N)N)cc(/C(C)=N/N=C(N)N)c2)cc(/C(C)=N/N=C(N)N)c1`, the Potency entry was “inactive”.

`C1=Cc2ccccc2C(=C2CCN(CCCCc3nn[nH]n3)CC2)c2ccccc21`: the Potency entry is “inactive”. Still for that read-out and setting: in the case of `COc1cc(C(=O)NC(=S)Nc2cccc(NC(=O)c3ccccc3)c2)cc(OC)c1OC` it was “inactive”. On to `CC(=O)O[C@@H]1C[C@]2(C)[C@@]3(CCC4[C@@]5(C)CC[C@H](O[C@@H]6O[C@H](C(=O)O)[C@@H](O)[C@H](OC7OC(CO)C(O)C(O)[C@H]7O[C@@H]7O[C@@H](C)[C@H](O)[C@@H](O)[C@H]7O[C@@H]7OC[C@](O)(CO)[C@H]7O)[C@H]6OC6OC(CO)C(O)C(O)C6O)C(C)(C)C5CC[C@]42C)OC[C@@]12CCC(C)(C)CC23` (stereo partly drawn), for which the activity change, negative = inhibition is -13.3% [at 10.7 µM].

`CC(=O)OC1CC(C)C2(CCC3(CC(=O)OC3O)O2)C2(C)CCCC(C)(C)C12` (stereo not drawn): the Potency entry is “inactive”. Consider `O=C1NC(=O)C(c2cnc3ccccn23)=C1c1cn2c3c(cc(F)cc13)CN(C(=O)N1CCCCC1)CC2`, for which the Potency entry was “inactive”. The same measure, in the same setting: to `COc1cc(CCC2=NN=C(NC(=O)c3ccc(N4C[C@@H](C)N[C@@H](C)C4)cc3)C2)cc(OC)c1` belongs “inactive”; to `CN(C)CC1CCn2c(c(C3=C(c4cn(C)c5ccccc45)C(=O)NC3=O)c3ccccc32)C1` (stereo not drawn), “inactive”.

For `O=C(NS(=O)(=O)c1ccc(Br)s1)c1ccc(Cl)cc1Cl`, the Potency entry is “inactive”.

`O=C(Nc1cc(C(F)(F)F)ccc1N1CCCCC1)c1ccncc1`: the Potency entry was “inactive”. Same read-out and setting: in the case of `O=C1Cc2c([nH]c3ccc(Br)cc23)-c2ncccc2N1` it was “inactive”. For the compound `COc1cc(OC)c(NC(=O)c2ccc(Cc3cc4c(cc3C)C(C)(C)CCC4(C)C)o2)c(OC)c1`, the Potency result is “inactive”. Same read-out and setting: in the case of `COC(=O)c1ccnc(-c2cc(C(=O)Nc3ccc(C4(N)CC4)cc3)ccn2)c1` it was “inactive”; in that of `C=C1C(=O)OC2/C=C(/C)C3=CC(=O)C(C)(CC(OC(=O)/C(C)=C/COC(C)=O)C12)O3` (stereo not drawn), “inactive”. The same measure, in the same setting: to `COc1cc(-n2cnc3cc(-c4ccc(Cl)cc4)sc3c2=O)ccc1OCCN1CCCC1` belongs “inactive”; to `Cc1nc(N2CCN(C(=O)c3ccco3)CC2)c2c3c(sc2n1)CCCC3`, “inactive”.
